According to the supplement of paper PMC10849652:
The full data set covers some 7,900 targets. This sample favours those with a hit. About 0.6% of all pairs of compound and target were hits. A number with no mark means an inactive call.

Tests used:
Test in all cases: log2 fold change, soluble protein after heating vs DMSO (PISA); higher = thermal stabilisation; K562 cells, 10 uM, 30 min; active = over 0.2 and 3.5 SD of the protein, either way, in both replicates (recomputed)
[1] = compound: C#Cc1cccc(Nc2ncnc3cc(OCCOC)c(OCCOC)cc23)c1 [erlotinib]
Procedure, shortened: (§1)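 Aliquots of K562 cells (2×10^6 cells/mL) treated with 10 μM compound for 30 min were heated for 3 min over 48°C-58°C. After pooling and extraction in PBS with 0.5% NP-40 at 4°C, soluble protein from a 21,000xg, 90 min spin was quantified by TMTpro 16plex LC-MS/MS with channel sums equalised. Thermal stability is expressed against control samples, from duplicates, as a log2 fold change.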

[2] = compound: C/C(=N\NC(=O)C1=CC(=CC=C1)S(=O)(=O)N2CCOCC2)/C3=C(C=CC(=C3)Cl)O
Procedure, shortened: as §1

[3] = compound: C1=CC(=C(C=C1Cl)C2=NC3=NC=CN=C3C(=N2)NC4=CC=NC=C4)F
Procedure, shortened: as §1

[4] = compound: C1=CC(=CC=C1C2=NC3=C(N2)C=C(C=C3)C(=O)N)OC4=CC=C(C=C4)Cl
Procedure, shortened: as §1

[5] = compound: C1=CC2=C(C=CC(=C2)/C=C\3/C(=O)NC(=NCC4=CC=CS4)S3)N=C1
Procedure, shortened: as §1

[6] = compound: C1=CC2=NC=CN=C2C=C1/C=C/3\C(=O)NC(=O)S3
Procedure, shortened: as §1

[7] = compound: C1=CC=C(C=C1)C2=NC(=C(N2)C3=CC=NC=C3)C4=CC(=C(C=C4)Cl)O
Procedure, shortened: as §1

[8] = compound: C1=CC=C2C(=C1)C3=NNC4=CC=CC(=C43)C2=O
Procedure, shortened: as §1

[9] = compound: C1CCN(C1)C(=O)NC2=CC=CC(=C2)NC3=NC=C(C(=N3)NCCC4=CN=CN4)Br
Procedure, shortened: as §1

[10] = compound: C1CN(CCC1(CC2=CC=C(C=C2)Cl)N)C3=NC=NC4=C3C=CN4
Procedure, shortened: as §1

[11] = compound: C1COCCN1CCN2C3=CC=CC=C3N=C2NC(=O)C4=CC(=CC=C4)[N+](=O)[O-] [IRAK-1-4 Inhibitor I]
Procedure, shortened: as §1

[12] = compound: C=CC(=O)N1CCC[C@@H](n2nc(-c3ccc(Oc4ccccc4)cc3)c3c(N)ncnc32)C1 [ibrutinib]
Procedure, shortened: as §1

[13] = compound: CC(=O)c1cnc2ccc(-c3cc(Cl)c(O)c(Cl)c3)nc2c1N[C@H]1CC[C@H](CN(C)C)CC1
Procedure, shortened: as §1

[14] = compound: CC(C)(C)Cn1c(N)nc2ccc(-c3[nH]c(C(C)(C)C)nc3-c3ccc(F)cc3)nc21 [ralimetinib]
Procedure, shortened: as §1

[15] = compound: CC(C)(O)CC(=O)NCCn1ccc2ncnc(Nc3ccc(Oc4cccc(C(F)(F)F)c4)c(Cl)c3)c21
Procedure, shortened: as §1

[16] = compound: CC(C)C1=C2N=C(C=C(N2N=C1)NCC3=CC=CC=C3)NCCCCCCN
Procedure, shortened: as §1

[17] = compound: CC(C)C[C@@H](C=O)NC(=O)[C@H](CC(C)C)NC(=O)[C@H](CC(C)C)NC(=O)OCc1ccccc1
Procedure, shortened: as §1

[18] = compound: CC(C)N(C[C@H]1O[C@@H](n2cnc3c(N)ncnc32)[C@H](O)[C@@H]1O)[C@H]1C[C@@H](CCc2nc3cc(C(C)(C)C)ccc3[nH]2)C1 [pinometostat]
Procedure, shortened: as §1

[19] = compound: CC1=C(C(CC(=O)N1)C2=CC=C(C=C2)C(F)(F)F)C(=O)NC3=C(C=C4C(=C3)C=NN4)F
Procedure, shortened: as §1

[20] = compound: CC1=C(C2=C(C=C1)C(=O)C3=CC=CC=C3N2CCCN)C
Procedure, shortened: as §1

Chain of UniProt Q9NYL2 (Q9NYL2 whole entry, looked up): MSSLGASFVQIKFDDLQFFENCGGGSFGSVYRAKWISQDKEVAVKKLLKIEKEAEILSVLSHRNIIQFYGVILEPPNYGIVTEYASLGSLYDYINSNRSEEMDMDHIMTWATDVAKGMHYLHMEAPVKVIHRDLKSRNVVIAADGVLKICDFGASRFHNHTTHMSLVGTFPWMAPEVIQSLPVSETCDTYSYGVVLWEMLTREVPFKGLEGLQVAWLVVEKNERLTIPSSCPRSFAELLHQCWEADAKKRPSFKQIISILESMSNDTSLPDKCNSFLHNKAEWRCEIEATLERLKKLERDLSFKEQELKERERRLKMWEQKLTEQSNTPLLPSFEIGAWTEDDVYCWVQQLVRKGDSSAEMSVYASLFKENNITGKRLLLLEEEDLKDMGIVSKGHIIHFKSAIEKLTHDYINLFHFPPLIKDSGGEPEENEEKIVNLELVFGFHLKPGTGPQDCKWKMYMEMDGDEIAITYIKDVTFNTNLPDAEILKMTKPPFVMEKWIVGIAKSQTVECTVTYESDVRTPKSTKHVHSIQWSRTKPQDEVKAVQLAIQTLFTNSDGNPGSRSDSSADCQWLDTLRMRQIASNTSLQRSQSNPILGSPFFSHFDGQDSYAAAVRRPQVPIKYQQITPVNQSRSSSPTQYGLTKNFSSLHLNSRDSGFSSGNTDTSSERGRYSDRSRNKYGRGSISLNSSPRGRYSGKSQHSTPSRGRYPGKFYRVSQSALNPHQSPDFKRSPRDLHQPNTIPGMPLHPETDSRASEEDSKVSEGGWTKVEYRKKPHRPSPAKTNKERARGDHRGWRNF
Chain of UniProt Q16539 (Q16539 whole entry, looked up): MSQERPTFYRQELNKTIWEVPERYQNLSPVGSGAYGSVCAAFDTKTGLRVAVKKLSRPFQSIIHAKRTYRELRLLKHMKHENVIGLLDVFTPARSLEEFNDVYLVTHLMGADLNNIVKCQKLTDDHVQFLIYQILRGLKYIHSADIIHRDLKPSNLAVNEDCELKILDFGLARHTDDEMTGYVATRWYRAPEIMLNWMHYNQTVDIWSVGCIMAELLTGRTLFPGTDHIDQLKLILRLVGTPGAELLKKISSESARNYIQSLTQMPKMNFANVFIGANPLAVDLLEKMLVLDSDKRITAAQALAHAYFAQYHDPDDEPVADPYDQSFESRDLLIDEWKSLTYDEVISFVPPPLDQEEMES
Chain of UniProt Q8NHS3 (Q8NHS3 whole entry, looked up): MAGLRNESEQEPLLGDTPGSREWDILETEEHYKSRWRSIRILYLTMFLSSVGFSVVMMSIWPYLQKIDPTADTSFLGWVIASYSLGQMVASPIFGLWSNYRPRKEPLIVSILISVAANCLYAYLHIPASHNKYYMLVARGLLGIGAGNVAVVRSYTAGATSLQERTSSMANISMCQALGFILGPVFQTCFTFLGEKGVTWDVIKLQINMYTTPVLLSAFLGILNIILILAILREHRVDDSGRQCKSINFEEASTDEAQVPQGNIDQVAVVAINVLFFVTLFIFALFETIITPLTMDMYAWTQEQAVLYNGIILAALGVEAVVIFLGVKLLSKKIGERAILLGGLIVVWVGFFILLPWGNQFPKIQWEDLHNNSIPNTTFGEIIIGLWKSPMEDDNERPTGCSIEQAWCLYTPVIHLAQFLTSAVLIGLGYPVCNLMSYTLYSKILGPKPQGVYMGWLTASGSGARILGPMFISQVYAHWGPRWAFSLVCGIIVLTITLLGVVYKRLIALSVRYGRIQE
Chain of UniProt Q96GX5 (Q96GX5 whole entry, looked up): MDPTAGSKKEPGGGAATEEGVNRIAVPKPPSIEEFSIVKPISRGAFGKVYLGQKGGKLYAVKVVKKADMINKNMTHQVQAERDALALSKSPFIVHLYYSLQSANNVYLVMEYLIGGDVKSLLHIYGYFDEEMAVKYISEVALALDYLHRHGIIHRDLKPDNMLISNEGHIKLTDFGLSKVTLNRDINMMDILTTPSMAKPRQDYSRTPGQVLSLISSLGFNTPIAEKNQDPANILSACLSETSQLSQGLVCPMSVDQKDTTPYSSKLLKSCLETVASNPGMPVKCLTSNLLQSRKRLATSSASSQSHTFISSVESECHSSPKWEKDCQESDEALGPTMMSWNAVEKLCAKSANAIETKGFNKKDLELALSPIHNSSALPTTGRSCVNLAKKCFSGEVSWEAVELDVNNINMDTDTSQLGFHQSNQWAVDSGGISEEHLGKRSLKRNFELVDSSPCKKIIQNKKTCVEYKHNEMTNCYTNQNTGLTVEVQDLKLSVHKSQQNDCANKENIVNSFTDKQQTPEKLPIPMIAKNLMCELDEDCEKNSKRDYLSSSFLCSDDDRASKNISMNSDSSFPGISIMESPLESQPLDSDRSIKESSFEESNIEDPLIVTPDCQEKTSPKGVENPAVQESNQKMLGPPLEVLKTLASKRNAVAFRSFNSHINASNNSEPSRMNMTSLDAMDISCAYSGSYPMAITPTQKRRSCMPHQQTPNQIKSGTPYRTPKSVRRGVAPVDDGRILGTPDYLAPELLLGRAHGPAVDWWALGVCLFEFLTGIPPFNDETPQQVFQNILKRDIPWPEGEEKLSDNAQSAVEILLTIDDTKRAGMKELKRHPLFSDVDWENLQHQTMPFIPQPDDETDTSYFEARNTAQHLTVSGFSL
Chain of UniProt P27448 (P27448 whole entry, looked up): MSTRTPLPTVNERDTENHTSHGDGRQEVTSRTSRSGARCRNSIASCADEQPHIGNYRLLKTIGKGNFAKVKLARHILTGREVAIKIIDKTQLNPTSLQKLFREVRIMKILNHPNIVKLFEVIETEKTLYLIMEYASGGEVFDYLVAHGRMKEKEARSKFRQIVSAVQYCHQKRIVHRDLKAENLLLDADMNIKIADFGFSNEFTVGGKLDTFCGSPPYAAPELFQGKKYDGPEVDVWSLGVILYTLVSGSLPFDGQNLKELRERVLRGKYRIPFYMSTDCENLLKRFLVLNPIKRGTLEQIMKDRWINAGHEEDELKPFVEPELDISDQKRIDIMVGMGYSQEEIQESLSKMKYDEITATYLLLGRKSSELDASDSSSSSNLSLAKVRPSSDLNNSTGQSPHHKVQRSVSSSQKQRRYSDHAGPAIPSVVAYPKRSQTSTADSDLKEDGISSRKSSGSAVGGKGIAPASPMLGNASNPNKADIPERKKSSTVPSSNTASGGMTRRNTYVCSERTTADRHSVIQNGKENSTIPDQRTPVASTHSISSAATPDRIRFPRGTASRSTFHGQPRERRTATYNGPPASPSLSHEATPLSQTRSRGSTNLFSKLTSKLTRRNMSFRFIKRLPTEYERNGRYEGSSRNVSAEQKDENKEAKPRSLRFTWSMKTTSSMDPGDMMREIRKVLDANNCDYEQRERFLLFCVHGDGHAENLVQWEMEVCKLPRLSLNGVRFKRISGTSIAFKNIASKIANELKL
Chain of UniProt Q9H3U5 (Q9H3U5 whole entry, looked up): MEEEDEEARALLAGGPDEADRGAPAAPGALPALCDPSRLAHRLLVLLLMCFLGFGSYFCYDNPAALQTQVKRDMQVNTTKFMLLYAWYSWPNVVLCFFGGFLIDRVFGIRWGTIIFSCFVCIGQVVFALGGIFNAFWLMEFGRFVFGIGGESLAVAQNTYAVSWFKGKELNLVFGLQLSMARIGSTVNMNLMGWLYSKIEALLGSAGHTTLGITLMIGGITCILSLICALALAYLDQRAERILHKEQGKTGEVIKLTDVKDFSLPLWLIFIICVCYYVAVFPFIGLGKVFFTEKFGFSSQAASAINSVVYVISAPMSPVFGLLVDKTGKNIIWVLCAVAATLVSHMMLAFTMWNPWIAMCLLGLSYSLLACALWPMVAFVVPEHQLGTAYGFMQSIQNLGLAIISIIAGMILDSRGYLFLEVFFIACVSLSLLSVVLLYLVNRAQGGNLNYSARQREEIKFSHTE
Chain of UniProt Q9BQK8 (Q9BQK8 whole entry, looked up): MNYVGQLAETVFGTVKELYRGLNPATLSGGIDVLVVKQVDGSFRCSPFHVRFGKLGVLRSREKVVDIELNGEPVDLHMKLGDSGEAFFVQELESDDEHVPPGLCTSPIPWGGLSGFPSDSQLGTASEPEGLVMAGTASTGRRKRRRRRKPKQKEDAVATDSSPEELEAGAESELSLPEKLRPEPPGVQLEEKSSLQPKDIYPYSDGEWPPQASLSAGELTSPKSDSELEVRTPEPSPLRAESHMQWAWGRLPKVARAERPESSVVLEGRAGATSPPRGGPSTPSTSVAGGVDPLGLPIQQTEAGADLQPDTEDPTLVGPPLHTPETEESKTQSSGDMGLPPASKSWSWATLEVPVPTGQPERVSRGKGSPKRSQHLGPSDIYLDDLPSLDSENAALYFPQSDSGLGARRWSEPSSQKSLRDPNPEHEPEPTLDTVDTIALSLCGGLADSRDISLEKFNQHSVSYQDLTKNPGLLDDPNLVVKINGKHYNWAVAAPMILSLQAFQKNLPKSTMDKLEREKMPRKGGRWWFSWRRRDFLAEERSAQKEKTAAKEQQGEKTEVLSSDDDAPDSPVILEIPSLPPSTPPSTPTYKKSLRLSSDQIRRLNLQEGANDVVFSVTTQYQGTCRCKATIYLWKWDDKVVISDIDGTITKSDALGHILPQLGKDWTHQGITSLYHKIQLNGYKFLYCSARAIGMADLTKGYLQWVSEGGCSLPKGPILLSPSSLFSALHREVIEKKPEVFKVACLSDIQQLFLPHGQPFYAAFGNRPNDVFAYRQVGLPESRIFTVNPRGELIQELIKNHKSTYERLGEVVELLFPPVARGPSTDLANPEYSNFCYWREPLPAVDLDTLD
Chain of UniProt O00214 (O00214 whole entry, looked up): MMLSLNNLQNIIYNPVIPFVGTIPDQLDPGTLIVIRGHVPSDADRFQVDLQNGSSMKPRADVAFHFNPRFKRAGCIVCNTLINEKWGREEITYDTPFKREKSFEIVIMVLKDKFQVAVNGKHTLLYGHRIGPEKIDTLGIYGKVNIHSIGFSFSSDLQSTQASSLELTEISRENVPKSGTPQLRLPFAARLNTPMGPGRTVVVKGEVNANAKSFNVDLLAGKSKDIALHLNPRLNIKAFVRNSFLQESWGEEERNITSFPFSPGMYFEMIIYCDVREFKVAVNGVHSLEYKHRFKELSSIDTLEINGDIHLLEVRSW

Target	log2 fold change [1]	log2 fold change [2]	log2 fold change [3]	log2 fold change [4]	log2 fold change [5]	log2 fold change [6]	log2 fold change [7]	log2 fold change [8]	log2 fold change [9]	log2 fold change [10]	log2 fold change [11]	log2 fold change [12]	log2 fold change [13]	log2 fold change [14]	log2 fold change [15]	log2 fold change [16]	log2 fold change [17]	log2 fold change [18]	log2 fold change [19]	log2 fold change [20]
MARK3 (UniProt P27448)	0.009	0.116	-0.031	0.014	0	0.008	-0.032	-0.578 (active)	-0.221	-0.208	-0.071	-0.026	-2.03 (active)	0.014	-0.035	-0.171	0.084	0.156	0.136	0.026
LEO1 (UniProt Q8WVC0)	0.132	0.108	0.194	-0.079	-0.006	0.007	-0.035	-0.039	-0.076	-0.045	0.134	0.026	-0.027	-0.031	-0.044	-0.016	0.068	0.019	0.019	-0.394 (active)
KIF3B (UniProt O15066)	-0.015	0.016	-0.015	-0.108	-0.02	0.004	-0.029	0.077	-0.101	-0.039	0.06	-0.029	0.016	-0.048	0.018	-0.021	0.068	0.033		-0.008
LPIN3 isoform 2 (UniProt Q9BQK8)	0.053	0.062	0.038	-0.045	0.108	0.022	-0.048	0.022	0.002	-0.014		-0.041	-0.164	-0.024	-0.14	0.027	0.073		-0.019	0.099
KHDRBS1 (UniProt Q07666)	-0.023	0.042	-0.076	0.029	-0.088	0.046	0.027	0.014	-0.029	-0.084	-0.069	0.038	-0.002	0.016	0.073	-0.039	0.017	-0.052	-0.012	0.621 (active)
KEL (UniProt P23276)	0.011	0.042	0.008	0.13	-0.005	0.147	-0.029	-0.067	-0.013	-0.001	-0.001	0.052	-0.028	-0.011	0.054	0.025	-0.102	-0.02	-0.006	0.041
MAP3K20 isoform 2 (UniProt Q9NYL2)	-0.002	-0.128	0.051	0.052	-0.091			-0.168	-0.004	0.007	-0.164		-0.126		0.078	0.089		-0.021	0.01	-0.071
MASTL (UniProt Q96GX5)	0.008	0.045	0.026	-0.015	-0.076	0.124	-0.087	0.007			-0.001	-0.008	-0.061	0.001	-0.393 (active)	-0.028	0.138	0.07	0.022	
LYN isoform 2 (UniProt P07948)	-0.387	0.117	-0.234	-0.152	0.146			-0.163			0.04		-0.246		0.002	-0.078		0.147	-0.113	
KMT2C isoform 3 (UniProt Q8NEZ4)	0.038	-0.032	0.006	0.012	0.078	0.021	-0.194	-0.056	0.003	0.018		0.007	-0.02	0.074	-0.044	-0.06	0.191		0.002	0.049
MFSD8 (UniProt Q8NHS3)	0.047	-0.018	-0.012	-0.089	0.009	0.166	0	-0.054	-0.033	-0.091	0.062	0.13	0.036	0.19	0.067	-0.446 (active)	0.08	0.101		0.124
LGALS8 isoform 2 (UniProt O00214)	-0.011	-0.034	-0.282	0.062	-0.038	-0.059		0.036	0.043	0.039	-0.027	-0.262	0.049		0.092	0.123		0.11		0.096
MAPK14 (UniProt Q16539)	0.238	0.106		-0.116	-0.054	0.001	1.04 (active)	0.174	0.051	-0.072	-0.048	0.016	0.793 (active)	1.52 (active)		-0.178	-0.135	-0.09	-0.234	0.062
MFSD1 isoform 6 (UniProt Q9H3U5)	-0.011	0.011	0.006	0.029	-0.002	-0.009	0.018	0.014	0.059	0.084		0.017	0.025	-0.172	0.055	-0.427 (active)	0.043		0.017	0.08
MDN1 (UniProt Q9NU22)	0.063	0.11	0.02	-0.025	0.144	0.037	0.02	-0.022	-0.025	0	-0.011	-0.046	-0.126	-0.015	-0.24	-0.22	-0.029	-0.009	0.006	0.005
LRBA (UniProt P50851)	0.007	0.024	0.068	0.002	0.031	0.051	0.011	-0.002	0.012	0.015	0.015	-0.02	-0.006	-0.023	-0.059	-0.091	0.005	0.008	-0.005	-0.004
